Active and inactive are the calls of the source. The calls were made as follows: active = hit-call score of the fitted dose curve at least 0.9, where 1 is the maximum; inactive = score below 0.9.
These molecules were tested on CFLAR gene, CFLAR (gene 8837) (assay: LTEA_HepaRG_CFLAR: Life Technologies and Expression Analysis (LTEA) Assay for CFLAR gene using HepaRG (AID 2283455)). Settings: mRNA level, 48 h; actives raise or lower the signal.
Procedure: LTEA_HepaRG is a cell based, multiplexed-readout assay that uses HepaRG, a human liver cell line, with measurements taken at 48 hours after chemical dosing on a 96-well plate.LTEA_HepaRG_CFLAR is one of 102 assay component(s) measured in the LTEA HepaRG cell culture assay. It is a marker of Cell proliferation, survival, death.Data from the assay component LTEA_HepaRG_CFLAR was analyzed into 1 endpoint. This assay endpoint, LTEA_HepaRG_CFLAR, was analyzed with bidirectional fitting relative to DMSO as the negative control and baseline of activity. Using a type of inducible reporter, measures of mRNA induction for gain or loss-of-signal activity can be used to understand regulation of transcription factor activity. To generalize the intended target to other relatable targets, this assay endpoint is annotated to the cell cycle intended target family, where the subfamily is Cell proliferation, survival, death.
A total of 1060 chemcials from the ToxCast library were tested in eight-point concentration-response experiments. Cell culture and cytotoxicity assays were conducted at Thermo Fisher Scientific's Custom Services facility (Madison, WI). A single lot of human HepaRG cells (Thermo Fisher Scientific, Frederick, MD) was used for the cell culture experiments. 96-well format collagen type I coated plates of human HepaRG cells were prepared using established methods. Briefly, cryopreserved HepaRG cells were thawed, plated at a density of approximately 100,000 cells/well in HepaRG Thaw, Plate, and General Purpose media (HPRG770, Thermo Fisher Scientific), and incubated for 48 hours. 0.5% DMSO was selected as vehicle control to balance the requisite need of DMSO in HepaRG cultures to maintain differentiation (for example, baseline metabolism, proportions of hepatocytes vs. cholangiocytes), while enabling further hepatic receptor pathway activation (for example, PXR and CAR) in response to chemical exposure. 48 hours after plating, the culture medium was replaced with HepaRG Serum-Free Incudtion Media. Cells were exposed to each test chemical in duplicate and maintained in CO2 incubators for another 48 hours. Chemical plates were thawed to room temperature and 200x concentrations of treatment groups were prepared. 8-point conentration-reponse curves were made with the highest exposure at 100 uM, followed by half-log dilutions, all in 0.5% DMSO. Each test plate contained variouse controls, induction positive controls (1mM phenobarbital), cytotoxicity positive controls ([…] aflatoxin B1), vehicle controls (0.5% DMSO), and total lysis controls (0.5% DMSO). Cell morphology images were taken using an Essen IncuCyte FLR automated microscope, with six 96-well plates imaged in about 24 minutes. Images were captured and exported and JPEG files. Spent culture media was transfered to black-well plates for the LDH assay, and remaining media was sorted at -80 C for later use. Cells were treated with RLT buffer and frozen until shipped for gene expression analysis. Total RNA was isolated from the cell suspension in 75 uL of Buffer RLT (Qiagen, Germantown, MD 20874) by Quintiles/Expression Analysis (Durham, NC) using a custom isolation procedure. Total RNA from each plate well was transferred to a preamplification plate. Fluidigm's 96.96 Dynamic ArrayTM (Fluidigm, Amsterdam, the Netherlands) technology was used for gene expression analyses by quantitative reverse transcription polymerase chain reaction (qRT-PCR, performed by Quintiles/Expression Analysis, Durham, NC)89. Standard TaqManTM Assays (Applied Biosystems/ThermoFisher Scientific, Foster City, CA) were used to assess the expression of 93 genes selected based on their selectivity and sensitivity to important hepatic receptors known to be modulated by environmental chemicals; importance in human hepatocyte functionality; and hepatotoxicity. […]

Row | SMILES | outcome | AC50
1 | COC(=O)c1ccccc1N | inactive | 
2 | Oc1ccccc1Cl | inactive | 
3 | CCNS(=O)(=O)C(F)(F)C(F)(F)C(F)(F)C(F)(F)C(F)(F)C(F)(F)C(F)(F)C(F)(F)F | inactive | 
4 | O=P(OCCCl)(OCCCl)OCCCl | inactive | 
5 | CCC12COCN1COC2 | inactive | 
6 | N#CC(Br)Br | inactive | 
7 | O=C(Oc1ccc(Br)cc1)N1CCN2CCC1CC2 | inactive | 
8 | CCN(CC)N=O | inactive | 
9 | Nc1ccc(Cl)cc1N |  | 33.1 µM (active)
10 | Cn1cc(-c2ccccc2)c(=O)c(-c2cccc(C(F)(F)F)c2)c1 |  | 9.92 µM (active)
11 | O=C1CCCO1 | inactive | 
12 | [As]#[In] | inactive | 
13 | OCCOCCO | inactive | 
14 | COc1cc(C=O)cc2c1[C@H](COC(N)=O)[C@]1(OC(C)=O)ON2C[C@H]2[C@@H]1N2C(C)=O | inactive | 
15 | CC(C)(C)OOC(=O)c1ccccc1 | inactive | 
16 | CCCCCCCCOC(=O)c1ccc(C(=O)OCCCCCCCC)c(C(=O)OCCCCCCCC)c1 | inactive | 
17 | CCCCCCCCCCCCCN1CC(C)OC(C)C1 (stereo not given) | inactive | 
18 | CC(C)(C)C(O)(CCc1ccc(Cl)cc1)Cn1cncn1 (stereo not given) | inactive | 
19 | CN(C)C(=O)Nc1ccc(Cl)cc1 | inactive | 
20 | Cc1ccc(N)cc1 | inactive | 

Row | SMILES | outcome | AC50
21 | N#CC(Br)(Br)C(N)=O | inactive | 
22 | c1ccc(N=Nc2ccccc2)cc1 | inactive | 
23 | c1ccc(C2CO2)cc1 (stereo not given) | inactive | 
24 | ClCCOCCCl | inactive | 
25 | Nc1cc(Cl)cc(C(=O)O)c1Cl | inactive | 
26 | CC(C)(O)c1cnn2c(-c3ccc(F)c(-c4c(F)cccc4C#N)c3)cnc2n1 | inactive | 
27 | O=C(O)C1C2CCC(O2)C1C(=O)O (stereo not given) | inactive | 
28 | CN(C)c1ccc(C(=O)c2ccc(N(C)C)cc2)cc1 | inactive | 
29 | CCCSC(=O)N(CCC)CCC | inactive | 
30 | CN(C)c1ccccc1 | inactive | 
31 | CCOC(=O)[C@]1(c2ccccc2)Oc2ccccc2[C@@H]1N | inactive | 
32 | C=CCc1ccc2c(c1)OCO2 | inactive | 
33 | OCCCBr | inactive | 
34 | COP(=S)(OC)SCN1C(=O)c2ccccc2C1=O | inactive | 
35 | CC(C)COC(=O)c1ccccc1C(=O)OCC(C)C | inactive | 
36 | Cc1cccc(N)c1N |  | 50 µM (active)
37 | CN(C)[C@@H]1C(=O)C(C(N)=O)=C(O)[C@@]2(O)C(=O)C3=C(O)c4c(O)cccc4[C@@](C)(O)[C@H]3C[C@@H]12 | inactive | 
38 | Nc1ccc(Cc2ccc(N)cc2)cc1 | inactive | 
39 | c1ccc2c(c1)-c1cccc3cccc-2c13 | inactive | 
40 | CNC(=O)Oc1cccc2c1OC(C)(C)C2 | inactive | 

— PubChem BioAssay (EPA / NIEHS)
